Compound activity deposited in PubChem BioAssay by several laboratories.
In the library only some 1.6% were active in any assay of this set; here they are far more common.
RecA intein inh: inhibitors of M. tuberculosis RecA intein splicing; cell-free RecA intein splicing, fluorescence; P9WHJ3; 0.75% of 290,000 active; inhibition, % (no concentration beside the values); in the data active = inhibition above about 30%; inconclusive = no clear call, values can overlap the other calls;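 note: 0% = vehicle wells and 100% = reference inhibitor control wells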
Target sequence (P9WHJ3 whole entry, looked up): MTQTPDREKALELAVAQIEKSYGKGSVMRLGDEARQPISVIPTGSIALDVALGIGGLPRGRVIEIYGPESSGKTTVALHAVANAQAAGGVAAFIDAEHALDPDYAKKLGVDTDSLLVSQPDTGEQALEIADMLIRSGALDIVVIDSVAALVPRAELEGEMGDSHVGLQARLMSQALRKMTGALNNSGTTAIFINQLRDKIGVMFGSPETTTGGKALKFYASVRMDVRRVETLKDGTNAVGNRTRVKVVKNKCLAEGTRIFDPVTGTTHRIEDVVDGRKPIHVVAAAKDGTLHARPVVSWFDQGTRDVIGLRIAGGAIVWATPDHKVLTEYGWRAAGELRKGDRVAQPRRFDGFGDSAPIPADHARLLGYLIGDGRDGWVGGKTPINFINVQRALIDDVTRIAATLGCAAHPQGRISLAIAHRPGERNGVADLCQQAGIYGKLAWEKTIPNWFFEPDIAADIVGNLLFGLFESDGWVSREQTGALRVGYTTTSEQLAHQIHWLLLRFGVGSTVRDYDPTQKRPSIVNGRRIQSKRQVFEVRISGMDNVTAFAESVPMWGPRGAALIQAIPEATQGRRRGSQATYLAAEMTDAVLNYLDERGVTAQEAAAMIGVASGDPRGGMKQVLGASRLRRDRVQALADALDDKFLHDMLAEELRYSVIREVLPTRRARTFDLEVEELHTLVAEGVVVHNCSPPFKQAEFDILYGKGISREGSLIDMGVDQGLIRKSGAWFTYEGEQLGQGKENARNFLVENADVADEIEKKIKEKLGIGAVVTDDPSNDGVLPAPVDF
Mtb hypoxia rep: inhibitors of hypoxia-regulated fluorescent reporter in Mycobacterium tuberculosis | M. tuberculosis hypoxia-regulated fluorescent reporter, fluorescence | fluorescence inhibition, % (no concentration beside the values) | 0.1% of 300,000 active | AID 1159583; in the data active = fluorescence inhibition mostly above about 23%, no sharp cut-off; inactive = mostly below about 17%
ugtP null kill: compounds lethal to S. aureus RN4220 ugtP deletion mutant. OD600 growth, 16 h. growth inhibition, % (no concentration beside the values). 0.54% of 330,000 active. AID 1259309; in the data active = growth inhibition above about 68%;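 note: plate controls were untreated wells for no effect and antibiotic for full effect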
BJeLR viability: BJeLR cell viability loss; BJeLR (HRASV12) viability, CellTiter-Glo ATP luminescence, 48 h; inhibition, % (test concentration not listed); 0.17% of 300,000 active; in the data active = inhibition above about 50%; inconclusive = no clear call, values can overlap the other calls
RN4220 kill: kills Staphylococcus aureus RN4220; S. aureus RN4220 growth, OD600, 16 h; inhibition, % (concentration not given with the values); 0.33% of 330,000 active; AID 1259311; in the data active = inhibition above about 85%;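 note: plate controls were untreated cells for no effect and reference antibiotic for full effect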
CCHF vOTU inh-1: CCHFV vOTU protease inhibition | Pep-AMC fluorescence | 0.55% of 370,000 active | inhibition, % at 11.5 µM | AID 651958; note: 0% = vehicle wells with enzyme and 100% = no enzyme wells
GFP chromo cs: counter-screen GFP chromophore formation inhibition; 83% of 2,100 active; shares compounds with RecA intein inh; cell-free GFP chromophore formation, fluorescence; EC50, µM; call rule not given here
CCHF vOTU inh-2: CCHFV vOTU protease inhibition, confirmation | 17% of 1,900 active | AID 686976 | inhibition, % at 11.5 µM | Recombinant CCHFV vOTU, Pep-AMC fluorescence | shares compounds with CCHF vOTU inh-1
* marks the source's active call; other numbers are inactive results; ? = inconclusive; . = no result given; ! = not confirmed by another sample. Cut-off read from the data, not from the text of the source, unless noted: active = inhibition above about 30%; inactive = the rest.

SMILES | RecA intein inh | Mtb hypoxia rep | ugtP null kill | BJeLR viability | RN4220 kill | CCHF vOTU inh-1 | GFP chromo cs | CCHF vOTU inh-2
COC(=O)C1=CC(C(=O)OC)C2C3=C(C(=O)[C@@]2(C)NC(=O)c2ccccc2)C(C)C(C(=O)OC)=C(C(=O)OC)C3C1 (some centres not stated) | . | 4.2 | 1.3 | . | 4.4 | . | . | .
CCN(CC)C(=O)c1[nH]cnc1C(=O)NC(CC(C)C)C(=O)OC(C)(C)C (configuration not stated) | . | 2.3 | 0.3 | . | 9.3 | . | . | .
COC(CNC(=O)c1ccc2c3c(onc13)-c1ccccc1C2=O)OC | 53.1* | 2.8 | 35.6 | -2.3 | 49.4 | 78.1* | 20.1* | 47.8*
Cc1cccc(-c2nsc(SCC(=O)Nc3cc(C)on3)n2)c1 | 0.9 | 14.5 | 1.1 | -0.3 | 0.2 | -5.5 | . | .
CCCCn1c(NC(=O)c2ccc(Br)o2)c(S(=O)(=O)c2ccccc2)c2nc3ccccc3nc21 | 90.1* | -1.7 | 10.3 | 0.2 | 16.5 | 60.5* | ? | -29.4
CCN(CC)CCOc1ccc(/C(=C(/Cl)c2ccccc2)c2ccccc2)cc1 | 31.9*! | . | . | 3.3 | . | 11.1 | 20.1* | .
COc1cc(/C=C2/C(=O)N(c3ccc(C)c(C)c3)N=C2C)cc([N+](=O)[O-])c1O | 41.8* | -2.6 | -2.6 | 5.8 | -0.2 | -1.9 | 20.8* | .
CCC(=O)Nc1c(S(=O)(=O)c2ccc(C)cc2)c2nc3ccccc3nc2n1C(C)c1ccccc1 (configuration not stated) | 0.8 | -5.4 | -1.4 | -3.2 | 1.8 | -8.2 | . | .
O=C(O)CN1C(=O)/C(=C\c2cccc(OCc3ccc(Cl)cc3Cl)c2)SC1=S | 40.5* | . | . | 2.7 | . | 9.8 | 21.4* | .
CC(=O)Oc1ccc2ccccc2c1C(NC(=O)Cc1ccccc1)c1ccc(Cl)cc1 (configuration not stated) | 43.2* | 3.9 | -8.2 | -12.1 | -9.1 | 19.4 | >38 | .
Cc1ccc(SCc2cc(=O)n(C)[nH]2)cc1 | 95.3* | 7.3 | -10.3 | -7.0 | 3.7 | -5.7 | 19.2* | .
C=CCN1c2ccccc2[C@]23CC(C(=O)OC)N(C(=O)NC4CCCC4)C2=NC(C(=O)OC)=C(C(=O)OC)C13 (some centres not stated) | . | -9.5 | 5.6 | . | -4.2 | . | . | .
CC(NC(=O)c1nc[nH]c1C(=O)NCC(=O)OC(C)(C)C)C(=O)OC(C)(C)C (configuration not stated) | . | 0.4 | 2.2 | . | 5.0 | . | . | .
CCc1nnc(N/N=C/c2cc(Br)c(O)cc2O)n1N | 40.3* | . | . | -2.2 | . | 96.3* | 32.4* | 13.5
COc1ccc(C2C=CCN(C(=O)CC(C)(C)C)CC(=O)N2Cc2ccc(F)cc2)cc1 (configuration not stated) | . | 11.0 | -4.9 | . | 8.2 | . | . | .
COc1ccc(/C=N/NC(=O)c2nn(-c3ccc(Cl)cc3)c(=O)c3c(N)scc23)cc1 | 40.3* | . | . | -0.3 | . | 33.0* | 17.1* | 38.6*
CCOC(=O)C1C2COc3cc(OC)ccc3C2N2C(=O)N(c3cccc(C)c3)C(=O)[C@@]12C (some centres not stated) | . | -4.2 | -13.1 | . | 8.0 | . | . | .
COc1ccc(C(O)c2nccc3cc(OC)c(OC)cc23)cc1OC (configuration not stated) | 53.4* | 11.8 | 15.0 | -15.1 | -9.4 | 89.5* | 25.2* | -10.0
CCCCn1c(NS(=O)(=O)c2ccccc2)c(S(=O)(=O)c2ccc(C)cc2)c2nc3ccccc3nc21 | 75.9* | -4.6 | -24.6 | 0.3 | 3.7 | 108.4* | ? | 50.9*
CC1CN(C(C)CO)C(=O)c2cccc(NC(=O)c3ccncc3)c2OC1CN(C)C (configuration not stated) | . | 11.5 | 4.9 | . | 5.8 | . | . | .
COc1cccc(C=NNC(=O)c2cccc([N+](=O)[O-])c2)c1OS(=O)(=O)c1ccccc1 | . | -0.4 | -5.5 | . | 1.1 | . | . | .
COc1ccc(S(=O)(=O)Nc2cc(SCC(=O)O)c(O)c3ccccc23)cc1 | 96.4* | 15.0 | -2.2 | 5.6 | 21.7 | 102.1* | 0.651* | 38.9*
COC(=O)C(C)C1C[C@@]1(C)C(NC(=O)OCc1ccccc1)c1ccccc1 (some centres not stated) | . | 3.6 | -1.2 | . | 5.1 | . | . | .
CCCCCCSc1ccc(C2N[C@@](Cc3ccccc3)(C(=O)OC)C3C(=O)N(C)C(=O)C23)cc1 (some centres not stated) | . | 18.4 | -15.4 | . | 1.1 | . | . | .
Cc1ccc(NC2=CC(=O)C(=O)c3ccccc32)cc1 | 53.7* | . | 37.7 | -0.6 | 57.0 | 93.3* | 1.17* | 70.5*
SMILES | RecA intein inh | Mtb hypoxia rep | ugtP null kill | BJeLR viability | RN4220 kill | CCHF vOTU inh-1 | GFP chromo cs | CCHF vOTU inh-2
O=C(NN=Cc1cccc2ccccc12)c1ccncc1 | . | . | 1.5 | . | 0.8 | . | . | .
CCCCCn1c(NC(=O)c2ccco2)c(S(=O)(=O)c2ccc(C)cc2)c2nc3ccccc3nc21 | 80.0* | 8.6 | 4.1 | 2.6 | 0.5 | 70.8* | >38 | -62.6
CCOC1OC(C(=O)Nc2ccccc2)=CC(c2ccc(C(F)(F)F)cc2)C1CCCO (configuration not stated) | . | -1.9 | -4.0 | . | 0.1 | . | . | .
Cc1ccc(C2CC=C(C(=O)O)CN2S(=O)(=O)c2ccccc2C)cc1 (configuration not stated) | . | -0.1 | -8.0 | . | 6.8 | . | . | .
Nc1c(O)cccc1C(=O)O | 71.5* | -6.0 | -2.4 | 9.4 | 0.7 | 29.6* | 6.1* | 0.7
CCOC(=O)C(C#N)C(c1cccnc1)c1c(C)[nH][nH]c1=O (configuration not stated) | 78.2* | 1.3 | 0.3 | -11.0 | 4.2 | 5.7 | 11.5* | .
Cc1cccc(S(=O)(=O)C(C#N)c2nc3ccccc3nc2N2CCCC2)c1 (configuration not stated) | 44.7* | 24.1 | -5.1 | 7.0 | -17.9 | 10.3 | >38 | .
O=C1C=C(N2CCCCC2)c2ccccc2C1=O | 97.8* | -0.1 | 16.6 | -1.4 | 18.3 | 81.8* | 1.98* | 81.5*
Cc1ccc2nc3c(c(C(=O)O)c2c1)CCC3 | -0.5 | 6.4 | 4.4 | 1.3 | 8.0 | 8.9 | . | .
O=[N+]([O-])c1c(NCCCO)cc(SCc2ccco2)c2nonc12 | 64.5* | 2.6 | -0.7 | -6.6 | 13.3 | 47.9* | 26.8* | 1.4
CCOC(=O)c1[nH]c(C)c(C(O)=C2C(=O)C(=O)N(CCN(C)C)C2c2ccncc2)c1C (configuration not stated) | . | 1.2 | -4.2 | . | 3.7 | . | . | .
O=C(O)CSc1cc(NS(=O)(=O)c2ccc(Cl)cc2)c2ccccc2c1O | 96.3* | . | . | -12.1 | . | 104.0* | 9.76* | 95.3*
C#CCOCCOCCOCCNc1nc(N2CCN(C(=O)C(C(C)C)n3cc(CCO)nn3)CC2)nc(N2CCN(C(=O)C(C(C)CC)n3cc(CCCCN)nn3)CC2)n1 (configuration not stated) | . | 16.5 | 3.4 | . | 5.1 | . | . | .
O=C(Nc1cccnc1)C(N=Nc1cccnc1)=C(O)c1ccccc1 | . | 0.1 | -21.1 | . | 12.0 | . | . | .
O=c1cc(-c2c(F)c(F)c(F)c(F)c2F)oc2c(F)c(F)c(F)c(F)c12 | 86.1* | . | . | -15.2 | . | . | 13.4* | .
O=S(=O)(Nc1ccc(Cl)cc1NS(=O)(=O)c1ccccc1)c1ccccc1 | . | 7.6 | -3.6 | . | 1.6 | 23.2 | . | .
C=CC(=O)N1CC=CC(c2ccc(OC)cc2)N(Cc2ccc(F)cc2)C(=O)C1 (configuration not stated) | . | -1.1 | 2.2 | . | 7.1 | . | . | .
